# The campaign covered roughly 640,000 compounds. About 9,300 (1.5%) were called active. What follows is part of a selection rich in actives, with near analogues and random picks from the rest. A number with no mark means an inactive call. No stated cut-off is given here; in the data, active means inhibition above about 32%; inactive means the rest.
# Experiment: TEAD-YAP interaction inhibition, primary screen, TEAD-YAP interaction inhibitor project, luminescence, HEK-TIYL cells (AID 1259422);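 further: 0% = median of test compound wells and 100% = reference inhibitor wells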
# Settings: TEAD-Gal4/YAP UAS-luciferase luminescence, at 9.12 µM, hits give high values
row,SMILES,inhibition
1,COc1ccccc1C1C(C(=O)N2CCCCC2)=C(C)Nc2nc3ccccc3n21 (stereo unspecified),1.41%
2,CCc1nnc2sc(-c3ccc(NC(=O)COc4ccccc4[N+](=O)[O-])cc3)nn12,1.75%
3,O=C(c1cc(Cl)ccc1[N+](=O)[O-])N1CCCc2ccccc21,10.8%
4,NC(=O)C1(N2CCCCC2)CCN(C(=O)Nc2ccc(Cl)cc2)CC1,3.68%
5,CCN(CC)C(=O)c1sc(NC(=O)c2cccc(OC)c2)c(C(=O)OC(C)C)c1C,7.6%
6,Cc1sc(NC(=O)c2ccc(S(=O)(=O)N(C)c3ccccc3)cc2)c(C#N)c1C,3.35%
7,COc1cc(C(=O)Oc2ccccc2Cl)cc(OC)c1OC,0.19%
8,O=C(/C=C/c1ccc(F)cc1)Nc1ccccc1F,79.4% (active)
9,COc1ccc(CCn2c(SCC(=O)Nc3ccc(C)c(C)c3)nc3ccccc3c2=O)cc1OC,8.03%
10,COc1cc(Nc2nc(Nc3cccc(N(C)C)c3)nc3nc[nH]c23)cc(OC)c1OC,46% (active)
11,Cc1cccc(N2CCN(C(=O)c3cccc(N4C(=O)C(C)CS4(=O)=O)c3)CC2)c1 (stereo unspecified),-2.6%
12,Cc1nnc(SCc2cccc3ccccc23)[nH]c1=O,-2.21%
13,COc1ccc(-n2nc3c(c2NC(=O)c2cccc(OC)c2OC)CS(=O)C3)cc1 (stereo unspecified),-1.38%
14,Cc1ccc(Cc2cnc(NC(=O)CCl)s2)cc1,24.8%
15,COc1ccc(-c2nc(Nc3cc(Oc4ccccc4)cc([N+](=O)[O-])c3)c3ccccc3n2)cc1OC,-13.1%
16,Oc1ccc(-c2nc(-c3ccccc3Cl)no2)cc1,64.7% (active)
17,O=[N+]([O-])c1ccc2oc(-c3cccc(O)c3)nc2c1,73.9% (active)
18,CN1CCN(C(=O)c2ccc(-c3ccc(C(=O)NCCOc4ccccc4)s3)cc2)CC1,-10.2%
19,CC(C)n1c(Nc2ccc(N3CCOCC3)cc2)nc2c(NCCc3ccc(O)cc3)ncnc21,12.6%

row,SMILES,inhibition
1,N=C1C(c2nc3ccccc3s2)=C(O)CN1c1cccc(F)c1,31.9% (active)
2,Cc1ccc2sc(-c3ccc(NC(=O)C(C)C)cc3)nc2c1,-16.9%
3,OC1CCN(c2ccnc3c(-c4cccc(C(F)(F)F)c4)cnn23)CC1,10%
4,O=C(CSCc1cc2cccc3c2n(c1=O)CCC3)NCc1ccncc1,8.05%
5,O=C(Nc1cccc(NC(=O)c2cccc(Cl)c2Cl)c1)c1ccco1,-0.83%
6,CCOc1ccc(C(=O)NC(=S)Nc2ccc(N3CCCCC3)cc2)cc1,-3.84%
7,CC(C)[C@@H](CO)Nc1ccc2ncc(-c3ccc(C#N)cc3)n2n1,29.7%
8,O=[N+]([O-])c1ccc(-c2csc(=NCc3cccnc3)n2-c2ccccc2)cc1,-0.76%
9,CC(=O)N(c1cccc(C)c1)C1SC(=O)N(c2cccc(C)c2)C1=O (stereo unspecified),3.53%
10,CC1CCCN(C(=O)CN2C(=O)c3ccccc3S2(=O)=O)C1 (stereo unspecified),32.8% (active)
11,Cc1cc(Cl)ccc1NC(=O)COc1ccc([N+](=O)[O-])cc1,-9.13%
12,COc1ccc(CNC(=O)Nc2ccc(OC)cc2OC)cc1,0.36%
13,COc1cc(/C=C2/SC(N)=NC2=O)cc(OC)c1OC,6.04%
14,CC1CCc2sc(NC(=O)c3ccccc3F)c(C#N)c2C1 (stereo unspecified),-31.8%
15,CN(c1ccc(C(=O)Nc2cc(F)cc(F)c2)cc1[N+](=O)[O-])C1CCCCC1,-5.53%
16,COc1ccc(-c2nc3ncnc(NCc4ccccc4)c3[nH]2)cn1,45% (active)
17,CCN(CC)CCNC(=O)c1ccc2c(=O)n(CCN(CC)CC)c(=S)[nH]c2c1,18.8%
18,CC(C)(C)NC(=O)c1cc2nc(-c3ccco3)cc(C(F)(F)F)n2n1,-0.09%
19,CC(C)(C)c1cc(C(=O)N/N=C/c2c(O)ccc3ccccc23)n[nH]1,-0.43%

row,SMILES,inhibition
1,COc1ccccc1C1N=C(c2cccs2)CC(c2ccccc2O)N1 (stereo unspecified),-31.6%
2,COc1ccc(Cl)cc1NC(=O)CC1C(=O)NCCN1C(=S)Nc1ccccc1 (stereo unspecified),2.46%
3,CCOc1cc(Br)c([N+](=O)[O-])cc1OCC,-4.81%
4,Cc1ccc2cc(C#N)c(SCC(=O)N3CC(=O)Nc4ccccc43)nc2c1C,63.3% (active)
5,O=C(N/N=C\c1ccc([N+](=O)[O-])c(O)c1)c1ccc2c(c1)OCO2,42.6% (active)
6,O=[N+]([O-])c1ccc(S(=O)(=O)NCCSCc2ccco2)cc1,6.05%
7,O=C(COC(=O)CSCc1c[nH]c(=O)[nH]c1=O)Nc1nc(-c2ccccc2)cs1,-38%
8,CCOC(=O)c1ccc(NC(=O)c2ccc(C#N)cc2F)cc1,-1.23%
9,O=C(N/N=C/c1c(O)ccc2ccccc12)c1cc([N+](=O)[O-])cc([N+](=O)[O-])c1,3.24%
10,Cc1cccc(-n2nc3c(c2NC(=O)c2ccc4c(c2)OCO4)CSC3)c1C,3.84%
11,Oc1ccc(/C=N/Nc2ncc(F)c(N3CCOCC3)n2)c(O)c1,58.7% (active)
12,COC(=O)CCC(=O)N1CCC(Oc2ccc(C(=O)NCCc3ccccc3)cc2)CC1,5.68%
13,CC(=O)Nc1nc2cc([N+](=O)[O-])c(C)cc2s1,-21.7%
14,COc1ccc(-n2nc3c(c2NC(=O)c2cc([N+](=O)[O-])ccc2Cl)CS(=O)C3)cc1 (stereo unspecified),41.9% (active)
15,CCN(CC)C(=O)CSc1nc2ccsc2c(=O)n1CCc1ccccc1,16.3%
16,O=C(NC1CCCc2ccccc21)c1ccc2nccnc2c1 (stereo unspecified),-5.54%
17,COc1cc(Nc2nc(Nc3nccc4ccccc34)nc3c2ncn3-c2ccsc2)cc(OC)c1OC,12.9%
18,Cc1ccc(NC(=O)Cc2cccc3ccccc23)c([N+](=O)[O-])c1,-15.6%
